Experimental findings from PubChem BioAssay (NCI) are described below.

Some test systems named below: DU-145 prostate; K-562 leukemia; MALME-3M melanoma; MDA-MB-231 breast; RXF 393 renal; SF-268 CNS; SF-295 CNS; SF-539 CNS; UACC-257 melanoma; M14 melanoma.
Holding throughout (experiment): NCI-60 one-dose screen, 48 h (100 = growth as untreated, 0 = no growth, -100 = all killed)
Details in all cases: 10 µM unless noted

This is part of a sample that, as a whole, favours compounds with a hit. Of some 83,000 tested, about 20% had one in any assay.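 The endpoint reported here, percent growth, reads 100 for growth as untreated, 0 for no net growth and -100 for all cells dead.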 A number with no mark means an inactive call. Active and inactive are the calls of the source. Rule for the calls: active = growth percent below 10; inactive = the rest.

As for `O=C(CSc1ncc(-c2ccccc2)n1-c1ccccc1)Nc1ccc(-c2nc3ccccc3s2)cc1`, the growth is 68.4% in the test with DU-145 prostate; 70.7% with K-562 leukemia; 17% in the test with MALME-3M melanoma; 95.4% in the test with MDA-MB-231 breast; 93.2% with RXF 393 renal; 54.3% with SF-268 CNS. Besides, the growth is 96.4% in the test with SF-295 CNS, 59.8% in the test on SF-539 CNS, 48.8% with UACC-257 melanoma and 72.8% with M14 melanoma.

In the case of `Nc1c(C(=O)Nc2cccc(Cl)c2)sc2nc3c(cc12)C(O)CCC3` (stereo not given), the growth with DU-145 prostate is 7.3% (active); in the test on K-562 leukemia, 10.6%; in the test on MALME-3M melanoma, 40.2%; with MDA-MB-231 breast, 42.6%; in the test with RXF 393 renal, -25.4% (active); in the test on SF-268 CNS it was 50.2%. For the same compound, the growth with SF-295 CNS is 13.7%; in the test on SF-539 CNS, -24.9% (active); with UACC-257 melanoma it was 66.1%; in the test on M14 melanoma, 17.1%.

On to `CC(=O)Nc1c(Cl)cc2c(c1Cl)Cc1cc([N+](=O)[O-])ccc1-2`, for which the growth was 93.3% with DU-145 prostate; 80.4% in the test with K-562 leukemia; 68.2% with MALME-3M melanoma; 97.5% in the test on MDA-MB-231 breast; 104% in the test on RXF 393 renal; 101% with SF-268 CNS. In addition, the growth with SF-295 CNS was 81.8%; in the test on SF-539 CNS, 89.1%; in the test with UACC-257 melanoma, 77.9%; with M14 melanoma, 88.1%.

As to `CCNCCCn1c2c(c3ccc(F)cc3c1=O)C(=O)c1cc(OC)cnc1-2`, the growth with DU-145 prostate was -2.92% (active); in the test with K-562 leukemia, 1.44% (active); in the test with MALME-3M melanoma, -68.7% (active); in the test with MDA-MB-231 breast, 3.91% (active); in the test with RXF 393 renal, -80.8% (active); with SF-268 CNS, 1.76% (active). For the same compound, the growth in the test on SF-295 CNS was -21% (active); with SF-539 CNS it was -25.7% (active); in the test with UACC-257 melanoma, -20.4% (active); in the test on M14 melanoma, -25.9% (active).

Turning to `COc1ccc(NS(=O)(=O)N2CCCCC2)cc1`, the growth is 116% with DU-145 prostate; 93.8% in the test with K-562 leukemia; 117% with MALME-3M melanoma; 91.5% in the test on MDA-MB-231 breast; 105% in the test with RXF 393 renal; 98.9% with SF-268 CNS. The growth with SF-295 CNS is 113%; with SF-539 CNS, 108%; with UACC-257 melanoma, 102%; in the test with M14 melanoma it was 102%.

Regarding `CCOc1cc(/C=C/C(=O)CC(=O)/C=C/c2ccc(OC(=O)CNCCN(CC)CC)c(OCC)c2)ccc1OC(=O)CNCCN(CC)CC`, the growth is -44.3% (active) with DU-145 prostate; -10.8% (active) in the test on K-562 leukemia; -39.9% (active) with MALME-3M melanoma; 5.09% (active) in the test on MDA-MB-231 breast; -79.4% (active) in the test with RXF 393 renal; 3.21% (active) in the test on SF-268 CNS. For the same compound, the growth in the test with SF-295 CNS was -18.4% (active); in the test with SF-539 CNS, -58.1% (active); in the test on UACC-257 melanoma it was 23.6%; in the test on M14 melanoma, -14.5% (active).

Regarding `CC1CN(C2CCCCC2)C(=O)NC1=O` (stereo not given), the growth in the test on DU-145 prostate is 113%; with K-562 leukemia, 103%; with MALME-3M melanoma it was 108%; in the test on MDA-MB-231 breast, 104%; with RXF 393 renal, 110%; in the test on SF-268 CNS, 105%. Further, the growth in the test with SF-295 CNS was 108%; with SF-539 CNS, 106%; in the test on UACC-257 melanoma it was 109%; in the test with M14 melanoma, 99.3%.

For the compound `Cc1cc(C)c(C(=O)c2cccs2)c(C)c1`, the growth with DU-145 prostate is 111%; in the test on K-562 leukemia it was 98.4%; in the test with MALME-3M melanoma it was 110%; in the test with MDA-MB-231 breast, 107%; with RXF 393 renal, 110%; in the test on SF-268 CNS, 104%. The growth was 122% in the test with SF-295 CNS, 106% with SF-539 CNS, 99.3% in the test with UACC-257 melanoma and 103% in the test with M14 melanoma.

In the case of `O=C(O)CCC(=O)OC[C@@H](NC(=O)C(Cl)Cl)[C@H](O)c1ccc([N+](=O)[O-])cc1`, the growth is 110% with DU-145 prostate; 98.6% in the test with K-562 leukemia; 96% with MALME-3M melanoma; 103% in the test on MDA-MB-231 breast; 104% with RXF 393 renal; 109% with SF-268 CNS. The growth with SF-295 CNS is 101%; in the test with SF-539 CNS, 100%; in the test with UACC-257 melanoma it was 104%; in the test on M14 melanoma, 98%.

As to `CCOC(=O)OCC(=O)[C@@]1(O)CC[C@H]2[C@@H]3CCC4=CC(=O)CC[C@]4(C)[C@H]3[C@@H](O)C[C@@]21C`, the growth in the test on DU-145 prostate was 101%; with K-562 leukemia, 111%; with MALME-3M melanoma, 75.7%; in the test with MDA-MB-231 breast it was 98.2%; in the test on RXF 393 renal, 127%; with SF-268 CNS, 94%. For the same compound, the growth was 129% with SF-295 CNS, 91.3% in the test on SF-539 CNS, 93.4% with UACC-257 melanoma and 90.7% in the test on M14 melanoma.

Take `OCCCc1n(Cc2ccc3ccccc3c2)c2ccccc2[n+]1Cc1ccc2ccccc2c1`: the growth with DU-145 prostate was 48.1%; with K-562 leukemia it was 9.14% (active); in the test with MALME-3M melanoma it was -11.2% (active); in the test on MDA-MB-231 breast, -17.7% (active); with RXF 393 renal it was 14.6%; in the test with SF-268 CNS, 22.5%. For the same compound, the growth in the test with SF-295 CNS was 32.8%; with SF-539 CNS it was 18.1%; in the test with UACC-257 melanoma, -14.1% (active); in the test on M14 melanoma it was 3% (active).

On to `O=C(Nc1ccccc1S)c1ccccc1`, for which the growth was 111% in the test on DU-145 prostate; 86.2% with K-562 leukemia; 116% in the test on MALME-3M melanoma; 102% with MDA-MB-231 breast; 125% with RXF 393 renal; 103% in the test on SF-268 CNS. The growth with SF-295 CNS is 100%; in the test with SF-539 CNS, 104%; in the test with UACC-257 melanoma, 92.8%; in the test with M14 melanoma, 101%.

Take `COc1cc(C2CC(C3C(=O)N(C)C(=O)N(C)C3=O)=NN2c2cc(Cl)cc(Cl)c2)cc(OC)c1OC` (stereo not given): the growth in the test with DU-145 prostate was 107%; in the test on K-562 leukemia, 88.4%; with MALME-3M melanoma, 89.1%; in the test on MDA-MB-231 breast, 103%; in the test on RXF 393 renal, 99.3%; in the test on SF-268 CNS it was 103%. Further, the growth was 84.4% in the test with SF-295 CNS, 96% in the test on SF-539 CNS, 74.2% with UACC-257 melanoma and 89.3% with M14 melanoma.
